An excerpt weighted towards active compounds, which were near 3.2% of everything screened.
AMA1-RON2 inh = qHTS for Inhibitors of AMA1-RON; Towards Development of Antimalarial Drug Lead: Primary Screen; Plasmodium falciparum AMA1 (3D7) - RON2 peptide interaction; 360,000 tested, 0.2% active; Potency, µM (highest dose often 58.2 µM), usual class: inhibitors; AID 720542, 2013; AlphaScreen AMA1-biotinylated RON2 peptide binding; also: nearly all actives have a fitted effect of over 45% in size
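AMA1 (3D7) with his tag at 25 nM final met compounds first, then biotinylated RON2 peptide at 25 nM; detection used donor plus acceptor beads, 10 µg/mL apiece, read by AlphaScreen after 30 min at room temperature.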
Sm TGR block = qHTS Assay for the Inhibitors of Schistosoma Mansoni Peroxiredoxins. Schistosoma mansoni thioredoxin glutathione reductase (TGR), Q962Y6. purified TGR, DTNB reduction, TNB absorbance 405 nm. Potency, µM (series often up to 114 µM), actives largely listed as inhibitors. 360,000 tested, 3% active. AID 485364, 2010; also: nearly all actives have a fitted effect of over 60% in size
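First, TGR (20 nM dispensed) and NADPH were mixed with compound. Second, a 15 min room-temperature incubation followed. Third, further NADPH and then DTNB were added to start the reaction. Finally, TNB absorbance was monitored kinetically.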
RE007 growth inh = qHTS Assay for Inhibitors of the HIV-1 protein Vpr; S. pombe RE007 Vpr strain, BacTiter-Glo ATP luminescence, 24 h; Potency, µM (titrated, usually from 92.2 µM), actives largely listed as inhibitors; 360,000 tested, 0.21% active; active = well fitted falling curve with a large enough effect; inconclusive = small, poorly fitted or top-dose-only effect; inactive = no such curve, though single readings can be large or run the other way; also: nearly all actives have a fitted effect of over 50% in size
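Fission yeast RE007 carrying one integrated HIV-1 vpr copy, seeded at OD 0.01 in PMG+AL medium with 23 nL pinned compound. Grown 24 h at 30 degrees; viability read by BacTiter-Glo luminescence after 5 min.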
TbPYK inhibitor = qHTS of Trypanosoma Brucei Inhibitors; Potency, µM (doses to about 76.8 µM), hits mostly inhibitors; 410,000 tested, 0.12% active; TbPYK enzyme, Kinase-Glo Plus ATP luminescence, 45 min; also: nearly all actives have a fitted effect of over 50% in size
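T. brucei PYK with substrate was exposed to pin-transferred compounds across a concentration series, then started with 130 uM ADP (final). After 45 min at room temperature, Kinase-Glo Plus luminescence was read, normalized and curve-fitted.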
LmPK inhibitor = qHTS Assay for Inhibitors of Leishmania Mexicana Pyruvate Kinase (LmPK). Q27686. purified LmPK, Kinase-Glo ATP luminescence, 1 h. Potency, µM (titrated, usually from 57.5 µM), hits mostly inhibitors. 290,000 tested, 0.37% active
Target sequence (Q27686 whole entry, looked up): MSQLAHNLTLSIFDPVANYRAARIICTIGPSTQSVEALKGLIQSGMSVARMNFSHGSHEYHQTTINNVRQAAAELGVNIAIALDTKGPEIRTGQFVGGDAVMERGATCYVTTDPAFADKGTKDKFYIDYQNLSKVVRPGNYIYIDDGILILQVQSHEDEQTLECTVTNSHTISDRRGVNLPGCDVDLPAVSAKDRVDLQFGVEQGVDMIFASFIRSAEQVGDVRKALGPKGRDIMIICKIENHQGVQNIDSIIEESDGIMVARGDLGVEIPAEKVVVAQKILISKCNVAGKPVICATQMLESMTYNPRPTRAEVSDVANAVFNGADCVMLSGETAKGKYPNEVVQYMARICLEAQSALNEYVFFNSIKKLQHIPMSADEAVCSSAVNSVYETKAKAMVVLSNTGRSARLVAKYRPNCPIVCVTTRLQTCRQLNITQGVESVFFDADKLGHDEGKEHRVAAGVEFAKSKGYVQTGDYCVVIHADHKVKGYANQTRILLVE
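Purified LmPK (0.1 nM) with 0.5 mM PEP and 0.1 mM ADP in imidazole buffer pH 7.2 with MgCl2/KCl, 1 h at room temperature. ATP formed was read by luciferase luminescence and normalized to no-enzyme and uninhibited controls.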
Hits are given with their value; ! = not active in a repeat; [ ] = remark or other dose. Unless noted, calls follow the shape of the dose curve; as a rule, active = well fitted curve in the direction sought with a large enough effect; inconclusive = small, poorly fitted or top-dose-only effect, or another doubt; inactive = no such curve, though single readings can be large; an effect the other way counts as inactive or inconclusive.

N#Cc1ccc2sn(-c3ccccc3)c(=O)c2c1 was read as AMA1-RON2 inh inactive, RE007 growth inh 7.94µM and TbPYK inhibitor 3.98µM.
For Clc1ccc(-c2cnnc(-c3ccccn3)n2)cc1 the results were AMA1-RON2 inh 10µM, RE007 growth inh inconclusive and TbPYK inhibitor inactive.
`CCc1ccccc1NC(=O)CN(c1ccccc1OC)S(=O)(=O)c1ccc(C)cc1` gave Sm TGR block inactive and TbPYK inhibitor inactive.
Cc1cc(C)c(NC(=O)CCCn2c(C)c3cnn(-c4ccccc4)c(=O)c3c2C)c(C)c1 was read as Sm TGR block inconclusive and TbPYK inhibitor inactive.
O=C1NC(=O)N(c2cccc(Cl)c2)C(=O)/C1=C\c1ccc(Sc2nc3ccccc3[nH]2)o1 was read as AMA1-RON2 inh inconclusive, Sm TGR block 7.1µM, RE007 growth inh inactive, TbPYK inhibitor inconclusive and LmPK inhibitor inactive.
`CC1(C)CC(=O)C(CC2CCCCC2=O)C(=O)C1` (stereo not drawn) gave AMA1-RON2 inh inactive, Sm TGR block inactive, RE007 growth inh inactive, TbPYK inhibitor inactive and LmPK inhibitor inactive.
COc1cccc2cc(C(=O)Nc3ccc(CC(=O)O)cc3)c(=O)oc12 was read as Sm TGR block inactive and TbPYK inhibitor inactive.
For Cc1ccccc1C(=O)Nc1ccc2nc(SCC(=O)N3CCc4ccccc43)sc2c1 the results were Sm TGR block inactive and TbPYK inhibitor inactive.
CCOC(=O)c1ccc(-n2c(CN3CCC(O)CC3)nc3ccc([N+](=O)[O-])cc3c2=O)cc1 was read as AMA1-RON2 inh inactive, Sm TGR block 13µM, RE007 growth inh inactive, TbPYK inhibitor inactive and LmPK inhibitor inactive.
CCCOc1cccc(C(=O)Nc2ccc(-c3nc4ccccc4o3)cc2)c1 was read as Sm TGR block inactive and TbPYK inhibitor inactive.
Cc1[nH][nH]c(=O)c1C(c1ccc(-c2cccc(Cl)c2)o1)c1c(C)[nH][nH]c1=O was read as AMA1-RON2 inh inactive, Sm TGR block 7.1µM, RE007 growth inh inactive, TbPYK inhibitor inconclusive and LmPK inhibitor inactive.
For O=C1CC(Sc2ccc(Cl)cc2)C(=O)N1c1ccc2c(c1)OCCO2 (stereo not drawn) the results were AMA1-RON2 inh inactive, Sm TGR block 4µM, RE007 growth inh inactive, TbPYK inhibitor inactive and LmPK inhibitor inactive.
Screening O=C(Nc1ccc2nc(-c3cccs3)c(-c3cccs3)nc2c1)N1CCOCC1 returned AMA1-RON2 inh inactive, Sm TGR block inactive, RE007 growth inh inactive, TbPYK inhibitor inactive and LmPK inhibitor inactive.
Screening CC1(C)CC(=O)C(CC2C(=O)CC(C)(C)CC2=O)C(=O)C1 returned AMA1-RON2 inh inactive, Sm TGR block 2µM, RE007 growth inh inactive, TbPYK inhibitor inactive and LmPK inhibitor inactive.
For O=C(N=Nc1c(O)[nH]c2ccccc12)c1cc(NS(=O)(=O)c2cccs2)cc(NS(=O)(=O)c2cccs2)c1 the results were AMA1-RON2 inh inactive, Sm TGR block inactive, RE007 growth inh inactive, TbPYK inhibitor inactive and LmPK inhibitor inactive.
Screening COc1ccc(-c2ccc(CCC(=O)O)n2-c2ccccc2O)cc1 returned AMA1-RON2 inh inactive, Sm TGR block 28.2µM!, RE007 growth inh inactive, TbPYK inhibitor inactive and LmPK inhibitor inactive.
O=[N+]([O-])c1cc(-c2nc(-c3ccccc3)no2)ccc1NC1CCCCC1 was read as Sm TGR block inactive and TbPYK inhibitor inactive.
For Cc1cccc(CS(=O)(=O)c2ncc(Cl)c(C(=O)NCc3ccc4c(c3)OCO4)n2)c1 the results were AMA1-RON2 inh inactive, Sm TGR block 6.31µM, RE007 growth inh inactive, TbPYK inhibitor inactive and LmPK inhibitor inactive.
Screening O=S(=O)(c1ccc2nc(-c3ccco3)c(-c3ccco3)nc2c1)N1CCOCC1 returned AMA1-RON2 inh inactive, Sm TGR block 1.6µM, RE007 growth inh inactive, TbPYK inhibitor 16µM and LmPK inhibitor inactive.
CC1(OC(=O)C2CCCC2)C(=O)C=C2C=C(c3ccsc3)N(c3ccc(CO)cc3)C=C2C1=O (stereo not drawn) was read as LmPK inhibitor inactive[11.5 µM].
Screening COc1ccc(CNC(=O)C(=O)NCC(c2ccco2)S(=O)(=O)c2cccs2)cc1 (stereo not drawn) returned Sm TGR block 17.8µM and TbPYK inhibitor inactive.
Screening CC(NC(=O)Cn1ccc2cc(S(=O)(=O)N3CCCCCC3)ccc21)c1ccccc1 (stereo not drawn) returned Sm TGR block inactive and TbPYK inhibitor inactive.
Screening COC(=O)CCSc1cc(NCCOC(C)=O)c([N+](=O)[O-])c2nonc12 returned AMA1-RON2 inh inactive[11.6 µM], Sm TGR block inactive, RE007 growth inh inactive, TbPYK inhibitor inactive and LmPK inhibitor inactive.
For COc1cc(CNc2cccc(F)c2)cc(Br)c1O the results were AMA1-RON2 inh inactive, Sm TGR block 13µM, RE007 growth inh inactive, TbPYK inhibitor inactive and LmPK inhibitor inactive.
CCN(CC)c1ccc(S(=O)(=O)N2CCOCC2)cc1NC(=O)COC(=O)/C=C/c1ccc(C)o1 was read as AMA1-RON2 inh inactive, Sm TGR block 31.6µM, RE007 growth inh inactive and TbPYK inhibitor inactive.
CCNC(=S)Nc1cc(-c2ccc(Cl)cc2)[nH]n1 was read as AMA1-RON2 inh inactive, Sm TGR block 0.891µM, RE007 growth inh inactive, TbPYK inhibitor inactive and LmPK inhibitor inactive.
Screening Cc1ccc(Cn2c(CNC(=O)CCc3ccccc3)nc3cccnc32)cc1 returned Sm TGR block inactive and TbPYK inhibitor inactive.
Cc1ccc(C(=O)CCC(=O)CCC(=O)O)cc1 was read as AMA1-RON2 inh inactive, RE007 growth inh inactive and TbPYK inhibitor inactive.
`O=C1C(=O)N(CCN2CCOCC2)C(c2ccccn2)/C1=C(/O)c1ccccc1` (stereo not drawn) gave AMA1-RON2 inh inactive, Sm TGR block inconclusive, RE007 growth inh inactive, TbPYK inhibitor inactive and LmPK inhibitor inactive.
`CCOC(=O)c1c(NC(C)=O)c2c3c(sc2n1Cc1nc(-c2ccccc2OCC)oc1C)CCCC3` gave Sm TGR block inactive and TbPYK inhibitor inactive.
For O=c1oc2c(O)c(O)cc3c(=O)oc4c(O)c(O)cc1c4c23 the results were AMA1-RON2 inh 0.79µM, Sm TGR block inactive, RE007 growth inh inactive, TbPYK inhibitor inactive and LmPK inhibitor inactive.
`CCc1cccc(CC)c1NC(=O)CCS(=O)(=O)c1ccc(Br)s1` gave Sm TGR block inactive and TbPYK inhibitor inactive.
For O=C1NC(=O)N(Cc2ccco2)C(=O)/C1=C/c1ccc(-c2cccc([N+](=O)[O-])c2)o1 the results were AMA1-RON2 inh inconclusive, Sm TGR block 39.8µM, RE007 growth inh inactive, TbPYK inhibitor inconclusive and LmPK inhibitor inactive.
`CCOc1ccccc1NC(=O)Cn1c(=O)n(Cc2cccs2)c(=O)c2cccnc21` gave Sm TGR block inactive and TbPYK inhibitor inactive.
